# VLA-4 inh = inhibition in human VLA-4 binding assay, primary screen, VLA-4 allosteric modulator project, MLPCN library, flow cytometry, VLA-4 expressing cells; inhibition, % (about 7 µM as worked out from the volumes in the protocol); AID 2557, 2010; ligand binding flow cytometry; 0.2% of 330,000 active; in the data active means inhibition above about 50%
# PREPL inhibitor = PREPL enzyme inhibitors, primary screen, biochemical, fluorescence polarization; inhibition, % at 5.96 µM; Prolyl endopeptidase-like (Homo sapiens), Q4J6C6; recombinant PREPL, fluorescence polarization activity-based probe; 0.68% of 320,000 active; in the data active means inhibition above about 43%
# GRK2 inh = compounds blocking aptamer binding on GRK2 – biochemical, human GRK2, bead flow cytometry, HTS, primary screen; inhibition of aptamer binding, % at 10 µM; Beta-adrenergic receptor kinase 1 (Homo sapiens), P25098; FAM-aptamer displacement from GRK2; 0.59% of 330,000 active;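 active means inhibition of aptamer binding above 40%, roughly 3 SD of noise, on plates passing a quality check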;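 further: median bead fluorescence of bound FAM aptamer so fluorescent compounds give negative values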
# Target sequence (P25098 whole entry, looked up): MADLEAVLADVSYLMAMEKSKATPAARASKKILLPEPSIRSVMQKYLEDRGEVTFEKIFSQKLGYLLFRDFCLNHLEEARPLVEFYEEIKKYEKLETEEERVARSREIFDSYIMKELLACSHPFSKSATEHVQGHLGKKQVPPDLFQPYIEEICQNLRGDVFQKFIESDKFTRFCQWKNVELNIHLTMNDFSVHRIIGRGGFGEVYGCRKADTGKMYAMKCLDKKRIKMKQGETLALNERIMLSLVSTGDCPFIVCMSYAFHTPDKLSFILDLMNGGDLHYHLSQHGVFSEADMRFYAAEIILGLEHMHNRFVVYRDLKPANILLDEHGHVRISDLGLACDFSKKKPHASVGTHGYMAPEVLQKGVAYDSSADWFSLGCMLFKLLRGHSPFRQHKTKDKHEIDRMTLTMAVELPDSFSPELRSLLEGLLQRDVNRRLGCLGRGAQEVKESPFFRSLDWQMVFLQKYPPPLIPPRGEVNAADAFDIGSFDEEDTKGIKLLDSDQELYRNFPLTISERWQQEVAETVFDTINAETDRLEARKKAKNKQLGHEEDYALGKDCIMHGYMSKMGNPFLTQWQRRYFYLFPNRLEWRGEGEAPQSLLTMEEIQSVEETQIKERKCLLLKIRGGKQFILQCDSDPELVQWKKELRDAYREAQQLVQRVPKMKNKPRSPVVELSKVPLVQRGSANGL
# JMJD2C inh = inhibitors of GASC-1 histone demethylase, primary screen, biochemical, fluorescence, DELFIA europium | 0.069% of 330,000 active | inhibition, % at 2.35 µM | GST-JMJD2C(1-420) H3K9me3 demethylation | Lysine-specific demethylase 4C (Homo sapiens), Q9H3R0;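 active means more than half of a compound's replicate wells show inhibition beyond 50%, single wells judged on their own value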;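 further: signal counts dimethyl H3K9 product captured on neutravidin plate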
# DSG3 Ab inh = inhibitors of pemphigus antibody binding to DSG3, primary screen, biochemical, bead-based, flow cytometry, scFv-GFP; Desmoglein-3 (Homo sapiens), P32926; DSG3-coupled beads, scFv-anti-DSG3-GFP binding; hits give low values; binding (percent of control), % at 10 µM; 0.48% of 310,000 active; AID 588358, 2011;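 active means binding more than 3 SD below its plate's average and above zero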;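 further: hits lower antibody fragment binding to DSG3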
# GRK2 CP1 = GRK2 aptamer-displacing inhibitors, retest, confirmation, biochemical, cherry pick 1, bead flow cytometry | shares compounds with GRK2 inh | bead-bound GRK2, FAM-aptamer displacement | aptamer displacement, % at 10 µM | 4% of 2,000 active;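 active means aptamer displacement above 40%, near three times the noise of non-fluorescent compounds, on plates passing quality checks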;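 further: negative values mostly reflect intrinsic compound fluorescence rather than true enhancement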
# Aptamer quench SP = quenches fluorescent RNA aptamer, GRK2 hit artifact | fluorescence response (% of DMSO), % at 10 µM | 2,000 tested, under 10 active | AID 504580 | shares compounds with GRK2 inh | Carboxyfluorescein RNA aptamer on beads, flow cytometry quenching; hits give low values;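 active means compounds that quench the bead-bound fluorescent RNA probe, cutting fluorescence to under half of the solvent control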;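 further: counterscreen run without GRK2 so only probe quenching by compound is measured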
# GRK2 confirm 2 = GRK2 aptamer-displacing inhibitors, hit retest, confirmation, biochemical, cherry pick 2, bead flow cytometry; shares compounds with GRK2 inh; bead-bound GRK2, FAM-aptamer displacement; inhibition of aptamer binding, % at 10 µM; 360 tested, under 10 active;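 active means inhibition of aptamer binding above 40%, about triple the noise seen with nonglowing compounds, on plates passing quality control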;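 further: negative values mostly come from compounds that fluoresce themselves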
# FAM quench SP = quenches fluorescent RNA aptamer, GRK2 hit artifact | shares compounds with GRK2 inh | carboxyfluorescein RNA aptamer beads, flow cytometry quenching; hits give low values | fluorescence response vs DMSO, % at 10 µM | 360 tested, under 10 active;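 active means response vs DMSO under 50%, meaning signal dropped by over half, treated as fluorescence quencher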;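 further: labelled aptamer on streptavidin beads without GRK2 as a quench counter-screen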
# Numbers stand for hits; n = inactive; x = not tested or not shown. This is a sample that favours compounds with a hit; in the whole collection about 1.6% have one here.
SMILES,VLA-4 inh,PREPL inhibitor,GRK2 inh,JMJD2C inh,DSG3 Ab inh,GRK2 CP1,Aptamer quench SP,others
CCc1sc(C(=O)Nc2nccs2)cc1C,n,n,n,n,n,n,n,
COC(=O)CCC(=O)Nc1c(C)n(C)n(-c2ccccc2)c1=O,n,n,n,n,n,x,x,
COc1ccccc1N1CCN(/N=C/c2c(C)nn(-c3ccccc3)c2C)CC1,n,n,n,n,n,x,x,
CC(=O)c1ccc(NC(=O)CCS(=O)(=O)c2ccc3c(c2)n(C)c(=O)c(=O)n3C)cc1,n,n,48.0,n,n,n,n,GRK2 confirm 2=n;FAM quench SP=n
COc1ccccc1C(=O)N/C(=C\c1cn(C)c2ccccc12)C(=O)N1CCOCC1,n,n,n,n,x,x,x,
OCC1OC(n2cnc3c(NCc4ccccc4O)ncnc32)C(O)C1O (stereo not drawn),x,x,x,x,n,x,x,
O=C(COC(=O)Cc1ccc(-c2ccccc2)cc1)NCc1ccccc1,n,n,n,n,n,n,n,
COc1ccc(C(=O)C2CCCN(Cc3cnc(N4CCOCC4)s3)C2)cc1F (stereo not drawn),n,n,n,n,n,n,n,
CCCCCNc1nc(NCCCO)c(C#N)c2c1CN(C)CC2,n,n,n,n,n,x,x,
Cc1ccc2nc(-c3ccccn3)c(Nc3ccccc3C)n2c1,n,n,84.0,n,n,n,n,
COc1cc2c(cc1OC)CN(C(=O)c1cccc([N+](=O)[O-])c1)CC2,n,n,n,n,n,x,x,
CCc1sc(C(=O)Nc2ncccc2C)cc1C,n,n,n,n,n,x,x,
Cc1cc(C)cc(NC(=O)c2cccc(NC(=O)c3ccco3)c2)c1,n,n,n,n,n,n,n,
Cc1ccc(CCNC(=O)Cc2ccc(NC3=NC4CS(=O)(=O)CC4S3)cc2)cc1 (stereo not drawn),n,n,n,n,n,x,x,
CCOc1ccc(NC(=O)c2cc3ccccc3cc2O)cc1,n,n,n,n,n,n,n,
CN1CCN(NC(=O)Nc2cccc(F)c2)CC1,n,n,n,n,x,x,x,
C=CCNC(=S)Nc1cc(Cl)ccc1OC,n,n,n,n,x,x,x,
O=C(O)Cc1ccc(-c2ccccc2-c2ccccc2)cc1,n,n,98,n,n,n,n,
NC(=O)Cc1ccc(C(=O)c2ccccc2F)s1,n,n,n,n,n,n,n,
O=C(NCc1ccc(Cl)cc1)C1CCN(S(=O)(=O)c2cccc3nonc23)CC1,n,n,n,n,x,x,x,
C/C(=N\NC(=O)c1cccs1)c1ccc2ccccc2c1,n,n,n,n,n,n,n,
Cc1nnc(NC(=O)c2ccc(Br)o2)s1,n,n,85.0,n,n,n,n,
O=C(CNc1ccccc1F)Nc1cc(S(=O)(=O)N2CCCCC2)ccc1Cl,n,n,52.0,n,n,n,n,
CCOC(=O)CNC(=O)c1sc(NC(=O)c2ccccc2F)nc1C,n,n,59,n,n,n,n,
O=C(Cn1c(NCCO)nc2ccccc21)NCC1CCCO1 (stereo not drawn),n,n,100,n,n,n,n,
Cc1noc(C)c1C(=O)NC1=NCCS1,n,n,n,n,n,x,x,
O=C(COC(=O)c1cccc(Cl)c1)Nc1cccc(S(=O)(=O)NC2=NCCC2)c1,n,n,n,n,n,n,n,
